L3MBTL1 inh: blocks human L3MBTL1 | Potency, µM (titrated, usually from 57.1 µM), without a hit: at the highest dose activity, negative = inhibition, actives largely listed as inhibitors | AID 485360 | hit rate 0.66% among 230,000 | Q9Y468 | AlphaScreen L3MBTL1–H3K9me1 peptide binding; also: potency is read from the fitted curve at half-maximal effect; % is scaled to controls: 0 for no effect and ±100 for the full control effect; nearly all actives have a fitted effect of over 60% in size
Target sequence (Q9Y468 whole entry, looked up): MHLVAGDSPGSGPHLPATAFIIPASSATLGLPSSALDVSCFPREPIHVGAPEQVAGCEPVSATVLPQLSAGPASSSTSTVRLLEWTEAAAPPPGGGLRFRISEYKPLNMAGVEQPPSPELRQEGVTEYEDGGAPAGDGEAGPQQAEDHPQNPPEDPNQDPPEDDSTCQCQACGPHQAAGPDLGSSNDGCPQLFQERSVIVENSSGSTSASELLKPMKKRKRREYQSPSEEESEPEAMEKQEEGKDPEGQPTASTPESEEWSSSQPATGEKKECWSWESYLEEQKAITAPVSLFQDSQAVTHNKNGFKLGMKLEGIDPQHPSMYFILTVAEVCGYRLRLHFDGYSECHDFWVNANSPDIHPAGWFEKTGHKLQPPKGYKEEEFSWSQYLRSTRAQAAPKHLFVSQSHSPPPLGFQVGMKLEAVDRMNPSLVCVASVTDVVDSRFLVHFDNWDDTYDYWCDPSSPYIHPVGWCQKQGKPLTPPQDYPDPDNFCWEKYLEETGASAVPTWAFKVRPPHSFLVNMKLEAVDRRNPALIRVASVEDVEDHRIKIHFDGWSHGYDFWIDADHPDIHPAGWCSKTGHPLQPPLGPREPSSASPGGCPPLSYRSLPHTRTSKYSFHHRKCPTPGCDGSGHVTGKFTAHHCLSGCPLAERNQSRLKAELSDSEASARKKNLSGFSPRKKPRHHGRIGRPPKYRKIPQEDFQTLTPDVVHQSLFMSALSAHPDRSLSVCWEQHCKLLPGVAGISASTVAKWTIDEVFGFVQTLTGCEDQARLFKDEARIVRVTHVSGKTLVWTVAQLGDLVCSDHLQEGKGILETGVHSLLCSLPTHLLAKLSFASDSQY
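Read-out is AlphaScreen signal from streptavidin donor and nickel chelate acceptor beads (10 ug/mL final each) bridging L3MBTL1 (50 nM) and biotinylated K9-monomethylated H3(1-15) peptide (75 nM), after 30 min compound exposure at room temperature.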
PI5P4Ka inh: inhibitors of human PI5P4K alpha; P48426; PI5P4Kalpha enzyme, ADP-Glo luminescence, 60 min; active compounds read low; max response, %; hit rate 1.2% among 330,000; AID 652105; active = max response of -50% or lower; inconclusive = between -30% and -50%; inactive = -30% or higher; also: value at the top dose of about 77 µM; % is scaled to controls: 0 for no effect and ±100 for the full control effect
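PI5P4Kalpha ADP-Glo assay; 5 microM ATP final; 60 min RT reaction; HEPES pH 7.4/EGTA/CHAPS, 5% DMSO; controls lacking substrate or enzyme; luminescent end-point.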
BAZ2B inh: BAZ2B (human) inhibition; hit rate 4.4% among 360,000; Q9UIF8; Potency, µM (top dose mostly 114 µM), for the others: top-dose activity change, negative = inhibition, most hits filed as inhibitors; AlphaScreen BAZ2B-H3K14Ac peptide displacement; also: potency is read from the fitted curve at half-maximal effect; % is scaled to controls: 0 for no effect and ±100 for the full control effect; nearly all actives have a fitted effect of over 60% in size
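AlphaScreen displacement: compounds (up to 110uM) incubated 30 min at room temperature with a preformed 50 nM BAZ2B/50 nM biotinylated H3K14Ac peptide complex in PBS pH 7.4 with Tween-20. Donor and acceptor beads at 10 ug/mL final added, 20 min light-protected before reading.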
HP1b chromo inh: blocks HP1-beta chromodomain binding to methylated histone tails | P83916 | Potency, µM (highest dose often 114 µM), inactives show at the top dose activity change, negative = inhibition, actives largely listed as inhibitors | AlphaScreen HP1-beta / biotin-H3K9me3 peptide binding | hit rate 0.56% among 390,000; also: potency is read from the fitted curve at half-maximal effect; nearly all actives have a fitted effect of over 70% in size
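HP1-beta protein (50 nM final) preincubated 30 min at room temperature with biotinylated H3(1-18)K9me3 peptide (50 nM) in PBS pH 7.4, 0.01% Tween-20, then compound added for 30 min. AlphaScreen streptavidin donor/nickel chelate acceptor beads (10 ug/mL final), 30 min dark, luminescence read.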
JMJD2E inh: inhibitors of human JMJD2E histone demethylase. B2RXH2. Potency, µM (series often up to 57.1 µM), for the others: top-dose activity change, negative = inhibition, most hits filed as inhibitors. hit rate 1.6% among 230,000. JMJD2E catalytic domain, FDH-coupled NADH fluorescence (FDH is formaldehyde dehydrogenase); active = well fitted inhibition curve with a large enough effect, not every such curve was filed as active; inconclusive = small, poorly fitted or top-dose-only effect, or another doubt; inactive = no such curve, though single readings can be large or run the other way;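 also: potency is read from the fitted curve at half-maximal effect; 0% = wells with enzyme and -100% = buffer wells without enzyme; nearly all actives have a fitted effect of over 50% in size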
JMJD2A Tudor: JMJD2A Tudor domain (human) inhibition | O75164 | AlphaScreen JMJD2A-Tudor / H3K4me3 peptide binding | Potency, µM (doses to about 114 µM), without a hit: at the highest dose activity change, negative = inhibition, hits mostly inhibitors | hit rate 4.4% among 390,000 | AID 504339; also: potency is read from the fitted curve at half-maximal effect; % is scaled to controls: 0 for no effect and ±100 for the full control effect; nearly all actives have a fitted effect of over 50% in size
An asterisk follows results filed as active; [ ] = dose if it differs, or a comment. Sampled rows, rich in hits. Any-hit rate of the full collection: about 5.7%. Unless noted, calls follow the shape of the dose curve; as a rule, active = well fitted inhibition curve with a large enough effect; inconclusive = small, poorly fitted or top-dose-only effect; inactive = no such curve, though single readings can be large or run the other way.

For CCCCC(=O)N1C/C=C\C(c2ccc(OC)cc2)N(Cc2ccc(F)cc2)C(=O)C1Cc1ccccc1 (stereo unspecified) the results were HP1b chromo inh 34% and JMJD2A Tudor -17%.
`COc1cccc(CNC(=O)C(=O)NCC(c2ccc3c(c2)OCO3)N2CCOCC2)c1` (stereo unspecified) gave BAZ2B inh 5%, HP1b chromo inh 14%[57 µM] and JMJD2A Tudor -25%.
Screening C=CCn1c(-c2cc(Cl)ccc2OC)n[nH]c1=S returned PI5P4Ka inh -16, BAZ2B inh 1%, HP1b chromo inh 8%, JMJD2E inh -2% and JMJD2A Tudor 7.9µM*.
O=C(O)c1ccc(COc2ccccc2/C=C2\NC(=O)N(Cc3ccccc3)C2=O)cc1 was read as L3MBTL1 inh 4%, PI5P4Ka inh -17, BAZ2B inh -28%, HP1b chromo inh inconclusive, JMJD2E inh inconclusive and JMJD2A Tudor 25µM*.
COc1cc(/C=C/C(=O)O)ccc1OS(=O)(=O)c1c(C)c(C)cc(C)c1C was read as L3MBTL1 inh 0%, PI5P4Ka inh 0, BAZ2B inh -27%, HP1b chromo inh 7% and JMJD2A Tudor -25%.
Screening COc1ccccc1C(=O)N1CCCCC1CCN1CCOCC1 (stereo unspecified) returned BAZ2B inh -2%, HP1b chromo inh 56% and JMJD2A Tudor -3%.
Screening CC(C)NCCOc1cccc(Br)c1 returned PI5P4Ka inh 0, BAZ2B inh inconclusive, HP1b chromo inh 11%, JMJD2E inh -10% and JMJD2A Tudor 4%.
`CC(=O)Nc1ccc(S(=O)(=O)Nc2ccc3c(c2)n(C)c(=O)n3C)c(C)c1` gave PI5P4Ka inh -3, BAZ2B inh 50µM*, HP1b chromo inh -4% and JMJD2A Tudor -12%.
S=c1[nH]nc(COc2ccccc2)n1/N=C/c1ccccc1Cl was read as PI5P4Ka inh 3, BAZ2B inh -22%, HP1b chromo inh -1% and JMJD2A Tudor 56µM*.
Screening COc1ccc(/C=N/N2CCN(c3ccccc3OC)CC2)cc1OC returned L3MBTL1 inh -5%, BAZ2B inh inconclusive, HP1b chromo inh -11%, JMJD2E inh -7% and JMJD2A Tudor inconclusive.
Screening C=CCSC1=N/C(=C\c2cc(OCC)c(OC(C)=O)c([N+](=O)[O-])c2)C(=O)S1 returned L3MBTL1 inh 1.4µM*, PI5P4Ka inh -72*, BAZ2B inh 35µM*, HP1b chromo inh 28µM*, JMJD2E inh 4% and JMJD2A Tudor 18µM*.
`FC(F)(F)c1ccccc1/C=N/N1CCN(Cc2ccccc2)CC1` gave L3MBTL1 inh -4%, PI5P4Ka inh 17, BAZ2B inh 40µM*, HP1b chromo inh -23%, JMJD2E inh 8% and JMJD2A Tudor 45µM*.
O=[N+]([O-])c1ccccc1CNC1CCCc2ccccc21 (stereo unspecified) was read as L3MBTL1 inh 14%, PI5P4Ka inh -11, BAZ2B inh 56µM*, HP1b chromo inh inconclusive, JMJD2E inh inconclusive and JMJD2A Tudor 28µM*.
For CC(=O)Nc1nc(=S)ss1 the results were L3MBTL1 inh 9%, PI5P4Ka inh -58*, BAZ2B inh 1%, HP1b chromo inh -41%, JMJD2E inh -3% and JMJD2A Tudor -34%.
Screening COc1ccc(-c2cc(NC=O)c3ncc(-c4cccc(C(C)=O)c4)n3c2)cc1 returned PI5P4Ka inh -27.
Cc1ccc(C(=O)c2coc3cc([N+](=O)[O-])c(O)c([N+](=O)[O-])c23)cc1 was read as L3MBTL1 inh inconclusive, PI5P4Ka inh -82*, BAZ2B inh 45µM*, HP1b chromo inh inconclusive, JMJD2E inh -2% and JMJD2A Tudor 56µM*.
Screening Cc1[nH]c(C(=O)O)c(C#N)c1C(=O)c1ccccc1 returned PI5P4Ka inh inconclusive, BAZ2B inh -18%, HP1b chromo inh 15% and JMJD2A Tudor -14%.
For Cc1cccc(-c2nc3nc(C)cc(NCc4ccccc4Cl)n3n2)c1 the results were BAZ2B inh -9%, HP1b chromo inh 1%[57 µM] and JMJD2A Tudor -23%.
CCOc1ccc(-c2ccc(/C=C3/C(=N)N4C=CSC4=NC3=O)o2)c([N+](=O)[O-])c1 was read as L3MBTL1 inh 3%, PI5P4Ka inh -10, BAZ2B inh -2%, HP1b chromo inh -12%, JMJD2E inh -10% and JMJD2A Tudor inconclusive.
For CC(NC(=O)c1ccncc1)c1ccc(Br)cc1 (stereo unspecified) the results were PI5P4Ka inh -12, HP1b chromo inh -31% and JMJD2A Tudor -10%.
Screening O=[N+]([O-])c1ccc(S(=O)Cc2ccccc2)c([N+](=O)[O-])c1 (stereo unspecified) returned PI5P4Ka inh 0, HP1b chromo inh -14% and JMJD2A Tudor inconclusive.
For OCCN1CCN(c2nc(N3CCCCC3)nc(N3CCCCC3)n2)CC1 the results were L3MBTL1 inh 0%, PI5P4Ka inh 1, BAZ2B inh -20%, HP1b chromo inh 16%, JMJD2E inh 1% and JMJD2A Tudor -32%.
CC(=O)Oc1cc(O)c2c(=O)c(OC(C)=O)c(-c3ccc(OC(C)=O)c(OC(C)=O)c3)oc2c1 was read as PI5P4Ka inh -98*, HP1b chromo inh 1% and JMJD2A Tudor inconclusive.
Cc1c(CC(=O)NCCc2ccc(Cl)cc2)c(=O)oc2c(C)c3occ(C(C)(C)C)c3cc12 was read as BAZ2B inh -14%, HP1b chromo inh 39% and JMJD2A Tudor -3%.
CCN(CC)CCN(C(=O)c1ccco1)c1nc2ccc(Br)cc2s1 was read as BAZ2B inh -2%, HP1b chromo inh 36% and JMJD2A Tudor -9%.
For Cc1ccc(-c2onc(C)c2C)cc1S(=O)(=O)NCc1ccc(N(C)C)cc1 the results were BAZ2B inh 35µM*, HP1b chromo inh inconclusive and JMJD2A Tudor 40µM*.
Cc1ccc(/C=N/N2CCN(Cc3ccccc3)CC2)s1 was read as L3MBTL1 inh inconclusive, PI5P4Ka inh 1, BAZ2B inh 7.1µM*, HP1b chromo inh inconclusive, JMJD2E inh 12% and JMJD2A Tudor 50µM*.
For Cc1ccc(C)c(CN2CCCN(Cc3ccc(F)cc3)S2(=O)=O)c1 the results were BAZ2B inh 67%, HP1b chromo inh 89% and JMJD2A Tudor 62%.
For CCOc1ccc(-c2nonc2NC(=O)c2oc3ccc(Cl)cc3c2C)cc1 the results were BAZ2B inh -1%, HP1b chromo inh 43% and JMJD2A Tudor -8%.
`COc1cc(/C=C2/C(=O)NN(c3ccc(F)cc3)C2=O)cc(Cl)c1O` gave PI5P4Ka inh inconclusive, BAZ2B inh 32µM*, HP1b chromo inh inconclusive and JMJD2A Tudor 32µM*.

Screens: PubChem BioAssay, National Center for Advancing Translational Sciences (NCATS)
